Drawing on PMC12136788, this text covers binding signal for 14 molecules.

The labels stand for the following.
T1: UNK ZnF1-3 (human, UniProt Q9C0B0 31-174)
T1 sequence: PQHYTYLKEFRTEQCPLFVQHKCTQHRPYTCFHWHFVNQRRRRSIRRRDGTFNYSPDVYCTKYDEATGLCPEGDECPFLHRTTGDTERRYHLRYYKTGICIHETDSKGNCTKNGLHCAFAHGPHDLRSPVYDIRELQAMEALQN

B1: chr5:64741823:64741824:+_ENSMUSG00000029174_ENSMUST00000119756|mus_mus|motif|central (ssRNA)
RNA: GGGAGUUCUACAGUCCGACGAUCAAUAAAUAUGUCAGACCCCACAGCUACAGGUCCCACACUAGCAAUAACAGGGAAUCGGAAAACUGUGAUUUCCUUAUGAAACAUUUACCUGUGACUUGAAAGGGUAAGCAAAAACCAUACCAACAGAGGAUUGAGCAUCA
B2: chr16:94664741:94664742:+_ENSMUSG00000040785_ENSMUST00000117648|mus_hu|mus_mus_mus_hu_False|1_98 (ssRNA)
RNA: GGGAGUUCUACAGUCCGACGAUCUGGUACUGAUCUUUGCAUUGGAUAUUCAGGAGAAAGGCUGGCCAAGGGUGUAUAUAUGCUGGUGUACUGGGGCAAACCUGGUAACACGUUUAUGUAUGCUGGCGGUGUCUGGGUGCCAAACAACAGAGGAUUGAGCAUCA
B3: chr1:44133529:44133530:+_ENSG00000066135_ENST00000372396|hu_mus|FALSE|FALSE (ssRNA)
RNA: GGGAGUUCUACAGUCCGACGAUCGAACUCGGCUGCUUCCGGUGUGGGCAGAGUGUGGUCAAUAACCAUGCUGUCCUUCCCAGCUUUCCAAAGUUUGUAGCGUUCCGGCUGGAACCUCCUCACGAACACGUCCAUGGAGAUCUUCAACAGAGGAUUGAGCAUCA
B4: chr10:75008345:75008346:-_ENSG00000213551_ENST00000372950|hu_hu|motif|central (ssRNA)
RNA: GGGAGUUCUACAGUCCGACGAUCCUAUAUCUUAGUCACACACCAGAGUUAAGCCAUCUGUCUUUGCUCAUUUUUCCCUCGGUGGACAACAUAAUAUGUUGGGAAGGGCUUUCCAGGAGGGCAUAACCGGGAGAUGAAUCUUACCAACAGAGGAUUGAGCAUCA
B5: chr1:225611761:225611762:-_ENSG00000143815_ENST00000272163|hu_mus|hu_hu_hu_mus_True|8_88 (ssRNA)
RNA: GGGAGUUCUACAGUCCGACGAUCCCAGGCCAUCGGCCUCUGACCACUUCACCAUCGACAAACUUCCUACUUGGCAUUUUCUAAAAUUAGUCUGGCCGCGCUCCGGCGGGAACUCCAGCCACUCCAGGGAGAAUAGUAGCAGCCCAACAGAGGAUUGAGCAUCA
B6: chr2:179515052:179515053:+_ENSMUSG00000000305_ENSMUST00000000314|mus_hu|FALSE|FALSE (ssRNA)
RNA: GGGAGUUCUACAGUCCGACGAUCGCUGUCCCAUGCAGUCACCGUGAACGCCACCUGCUCGGAGGGGACCUGCAGCUCCCGGGUGGCGAAGACUGUCCCAUCUGCCCCAACUUUGAAGUCCAUGCUGUUGGUCUCAUAUUGUGUCAACAGAGGAUUGAGCAUCA
B7: chr4:95690885:95690886:+_ENSMUSG00000028572_ENSMUST00000156910|mus_mus|mus_mus_mus_hu_False|8_78 (ssRNA)
RNA: GGGAGUUCUACAGUCCGACGAUCUUUAGAAAAUGUUAAAUACCAUGCUAAAAUAUUGUAAUUUUAAUAUUUUAUUUUACCAGAAGUCACAGGCAAGCAGACACUACAAGAAUAUAUGAAAAUGAAACAACAGUGUAUAACUGUCAACAGAGGAUUGAGCAUCA
B8: chr11:31834330:31834331:+_ENSMUSG00000020300_ENSMUST00000109412|mus_mus|FALSE|FALSE (ssRNA)
RNA: GGGAGUUCUACAGUCCGACGAUCAUAAAGUUCAGAGUAAUAGAUAAUCAUUGUUUAUGCCCUGUAAAGAAGUGGAACCAAAUCAUCUGUAAACACGCUUGUCACACAAUCACAAGUAAAUAUUAGCAGAAUAACAAUUUCUUACAACAGAGGAUUGAGCAUCA
B9: chr7:7676484:7676485:-_ENSG00000106399_ENST00000223129|hu_mus|FALSE|FALSE (ssRNA)
RNA: GGGAGUUCUACAGUCCGACGAUCAAGUAUCACUUUUAAAAAAAGUUUAUAAAAAGGCUUAGUUGUAAACUGUCAUAAUAGAUUUACAAAAAAAUAUAUAUAUAUAAAAGAACAAAUUAAAUAUUAGAAAUUAUAGGAGUCGCUCAACAGAGGAUUGAGCAUCA
B10: chr6:13577978:13577979:-_ENSMUSG00000042742_ENSMUST00000045235|mus_hu|FALSE|FALSE (ssRNA)
RNA: GGGAGUUCUACAGUCCGACGAUCAAAAAGAAUUAUCACCAAUUACAAAAAGUUCAGUAAAUAUUGGAUCAUCAGACAAAAAAGGAACAUAAAAUGACUUUCUGUAACAUCACAAUUUUAGUUAGAAAAAAGAAAAAGAUAAGUCAACAGAGGAUUGAGCAUCA
B11: chr19:15271055:15271056:-_ENSG00000074181_ENST00000263388|hu_mus|FALSE|FALSE (ssRNA)
RNA: GGGAGUUCUACAGUCCGACGAUCAUAUAUAUUUUGUAAAAAAUAAUAAUAAUAAUAAGUUUGUUUAAAUGAAUUUGUCUCUAUACAAAAUGUAAAAAAGAAAAAAAUAAUAACUCACUCUUGUCAGAGUGUGAGACAAUGAGACAACAGAGGAUUGAGCAUCA
B12: chr11:99246628:99246629:-_ENSMUSG00000019761_ENSMUST00000103131|mus_mus|FALSE|FALSE (ssRNA)
RNA: GGGAGUUCUACAGUCCGACGAUCAUAGUUUGCAUCAGUAAGAAAGUUUAUUGAAAUUUAUUAGUAAAUGAGAAAUUAAUAAGUAAGUGAGAAAGUUUUCUUCUUUUUUCUCCACAAAAGAACACUUUCUGAUAGAUGAAAAGACAACAGAGGAUUGAGCAUCA
B13: chr3:169711627:169711628:+_ENSG00000008952_ENST00000337002|hu_hu|motif|central (ssRNA)
RNA: GGGAGUUCUACAGUCCGACGAUCUAAAAACAUACCCUUACAUGGUCUUAAUUUUAUGAAUUUAAGUGUUGAGAAAUAUCGGAAUAAUAAGUAACAAUUAAAAUAAAAUGUUUUAUUUGUAAAUUAUGUACAGAAUACACUUUACAACAGAGGAUUGAGCAUCA
B14: 13037762_13037882_4555_3pUTR_ENSMUSG00000029571_ENSMUST00000031556|mouse|control|control (ssRNA)
RNA: GGGAGUUCUACAGUCCGACGAUCUAAAAGGUACUCCUAUUUUAAAAACAUAUGAAUGAAACUAUCUUCUAAAAUAAGACGCAAUGUGUUAACAACCAGUUGAUUUAAGCACUUUAAAAGGCAGAAUGGAAAAGUCGGCACACCCAACAGAGGAUUGAGCAUCA

In all, about 24,000 sequences were measured (“enrichment r”: median about 0.99, highest 2% from about 3.7 on). The full list was thinned out, with the highest values kept by preference.

The target of the experiment is T1, UNK ZnF1-3. Description: nsRBNS (natural sequence RNA bind-n-seq); RBNS binding buffer (assumed for nsRBNS): 25 mM Tris pH 7.5, 150 mM KCl, 3 mM MgCl2, 0.01% Triton X-100, 500 ug/ml BSA, 20 U/ml SUPERase-In, 4 C; UNK is unkempt and MSI1 is Musashi-1; names of the RNAs are library labels; protein concentration not given here; high values mean tight binding.
On to B1, for which the binding signal came out at 1.44 enrichment R.

Turning to B2, the binding signal is 0.999 enrichment R.

B3: the binding signal came out at 0.602 enrichment R.

B4 showed a binding signal of 1.77 enrichment R.

B5 gave a binding signal of 1.19 enrichment R.

B6 gave a binding signal of 0.755 enrichment R.

Turning to B7, the binding signal amounted to 1.97 enrichment R.

Molecule B8 had a binding signal of 0.945 enrichment R.

B9: the binding signal is 21.9 enrichment R.

For B10, the binding signal stood at 3.59 enrichment R.

Regarding B11, the binding signal is 4.58 enrichment R.

Take B12: the binding signal stood at 19.7 enrichment R.

B13 showed a binding signal of 5.94 enrichment R.

For B14, the binding signal worked out at 1.37 enrichment R.
